In the library only some 4.3% were active in any assay of this set; here they are far more common.
GLP1R inv ag: GLP-1 receptor (human) inverse agonism; P43220; hit rate 1.6% among 410,000; Potency, µM (doses to about 38.3 µM), without a hit: at the highest dose activity change, negative = inhibition, hits mostly inhibitors; HEK293 GLP-1R CRE-luciferase, luminescence, 24 h; GLP-1R form is constitutively active; further: potency means the concentration at half of the fitted maximal effect; on the % scale 0 is the no-effect control and ±100 the full control effect; nearly all actives have a fitted effect of over 55% in size
Target sequence (P43220 whole entry, looked up): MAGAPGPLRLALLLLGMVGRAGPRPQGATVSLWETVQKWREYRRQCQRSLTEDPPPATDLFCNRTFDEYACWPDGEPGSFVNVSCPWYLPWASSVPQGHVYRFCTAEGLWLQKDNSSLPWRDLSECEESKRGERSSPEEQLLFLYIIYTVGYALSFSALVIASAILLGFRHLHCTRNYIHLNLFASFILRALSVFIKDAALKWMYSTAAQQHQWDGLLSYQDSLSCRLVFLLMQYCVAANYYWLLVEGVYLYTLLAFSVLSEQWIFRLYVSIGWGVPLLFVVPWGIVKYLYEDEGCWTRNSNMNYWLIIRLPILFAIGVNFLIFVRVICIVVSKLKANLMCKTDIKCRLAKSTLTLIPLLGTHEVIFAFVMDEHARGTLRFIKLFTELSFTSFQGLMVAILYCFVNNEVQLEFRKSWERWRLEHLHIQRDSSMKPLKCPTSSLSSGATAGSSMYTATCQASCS
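Constitutively active GLP-1R drives a cAMP-responsive luciferase in stably transfected HEK293 cells; test compounds are added after overnight (12 h) attachment and left 24 hr, and signal loss in luminescence marks inhibition.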
DRD3 antagonist: antagonists of human D3 dopamine receptor; AID 652054; D3R cells, DiscoveRx beta-arrestin luminescence, antagonist mode; stronger effect = lower value; P35462; hit rate 2.5% among 360,000; max response, negative = inhibition, %; in the data active means max response below about -50%; inconclusive means no clear call, values can overlap the other calls; further: on the % scale 0 is the no-effect control and ±100 the full control effect
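Cells plated overnight at 1500 cells/well, then exposed to library compounds with dopamine controls for 90 minutes at 37 degrees C. DiscoveRx reagent added for 30–60 minutes at room temperature; luminescence read, quantitative HTS format.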
GLP-1R agonist: agonists of human GLP-1 receptor | P43220 | HEK293 GLP-1R CRE-luciferase, luminescence, 4-6 h; cells express a hypersensitive GLP-1R form | Potency, µM (titrated, usually from 45.6 µM), for the others: top-dose activation, actives largely listed as activators | hit rate 0.007% among 380,000 | AID 624172; further: potency means the concentration at half of the fitted maximal effect; % of control where 0% means no effect
D3 ag: D3 dopamine receptor (human) agonism; P35462; hit rate 0.58% among 410,000; D3R DiscoveRx beta-arrestin cells, luminescence, 90 min; AID 652048; max activation, %; in the data active means max activation above about 30%; further: 0% is about no effect
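Cells at 1500/well, incubated overnight, then treated with pinned compounds (dopamine as control) for 90 min at 37 degrees C. DiscoveRx reagent added for 30 - 60 minutes at room temperature; luminescence read.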
The depositor's hits bear a star; ? = inconclusive; · = no result given; ! = repeats disagree; [ ] = dose if it differs, or a comment. Unless noted, the call rests on the fitted dose curve; in most records, active means well fitted curve in the direction sought with a large enough effect; inconclusive means small, poorly fitted or top-dose-only effect, or another doubt; inactive means no such curve, though single readings can be large; an effect the other way counts as inactive or inconclusive.

SMILES	GLP1R inv ag	DRD3 antagonist	GLP-1R agonist	D3 ag
Cc1ccc(NC(=O)[C@H](NC(=O)[C@@H]2Cc3ccccc3CN2)c2ccccc2)cc1	-13%	-100*	4%	-18
CCCn1nnnc1NCc1ccc(SC)cc1	13%	-4	-1%	6
CCOC(=O)c1c(C)[nH]c(C)c1S(=O)(=O)NCC(=O)Nc1cccc(C(F)(F)F)c1	-20%	·	·	-12
CN1CCN(c2ccc(NC(=O)c3ccc(-c4ccc(Cl)cc4)o3)cc2)CC1	4µM*	0	27%	-5
CCCOc1ccc(C(=O)Nc2cccc(-c3nc4ccccc4[nH]3)c2)cc1	?	·	-2%	-2
COc1cc(Cl)c(C)cc1Nc1c2c(nc3ccccc13)CCC2	11µM*	·	·	-14
COc1ccc(NC(=O)CCN2CCN(c3cccc(Cl)c3)CC2)cc1	-24%	·	·	7
CCO/C=C/C(O)(CNC(=O)c1ccc(C(C)(C)C)cc1)C(F)(F)F (stereo not given)	8.9µM*	?	-2%	-10
CCOc1ccc(Cl)cc1-c1cc(C(=O)NCc2ccccc2)[nH]n1	?	-19	20%	-16
CCOc1ccc(/C=N/NC(=S)NC2CC3C=CC2C3)cc1 (stereo not given)	3.2µM*	-15	14%	-8
CCOC(=O)c1cc(-c2csc(-c3ccc(C(C)(C)C)cc3)n2)on1	25%	6	8%	32*
Cn1c(=O)cc(NCCc2ccccc2)[nH]c1=O	-5%	21	-1%	2
COc1ccccc1CCN1COc2c(cc3c(C)c(C)c(=O)oc3c2C)C1	17%	·	·	-33
Cc1ccccc1NCC(=O)N/N=C/c1c[nH]c2ccccc12	?	9	2%	-3
CCCNC(=S)NC1CC2CCCC(C1)N2Cc1ccc(F)cc1 (stereo not given)	?	-101*	1%	-19
Cc1ccc(Nc2c(-c3ccccc3O)nc3ncccn23)cc1	10µM*	9	-2%	-5
CCOc1ccc(CCNC(=O)Cn2nc(C)n3c(cc4occc43)c2=O)cc1OCC	-8%	·	·	-11
CC(C)c1ccc(-c2nnn(CCC#N)n2)cc1	34%	1	17%	-2
COc1cccc(C(=O)Nc2cc(-c3cn4cccnc4n3)ccc2C)c1OC	7%	·	·	3
Cc1ccc2c(c1)-c1onc(C(=O)N3CCN(c4cc(C)ccc4C)CC3)c1CO2	10%	·	-2%	3
COC(=O)C1CCN(Cc2cc(=O)oc3cc(OC)ccc23)CC1	14%	-16	15%	34*
O=S(=O)(c1ccc(Cl)cc1)N1CCN(Cc2ccc(O)c3ncccc23)CC1	-1%[0.307 µM]	-12	-35%	-8
COC(=O)c1ccc(C)c(NS(=O)(=O)c2ccc(NC(C)=O)cc2)c1	20%	-55*	13%	-8
O=C(c1ccc(F)cc1)C1CCN(Cc2ccccc2)CC1	-13%	-86*	-4%	-9
O=C(NCc1cccc(Cl)c1)c1oc(=O)c2ccccc2c1-c1ccccc1	0%	·	·	-1
SMILES	GLP1R inv ag	DRD3 antagonist	GLP-1R agonist	D3 ag
CCCc1ccc(C(=O)NNc2cc(Cl)ccc2Cl)cc1	1.3µM*	-25	0%	-10
COc1cccc(NC(=O)CN(C)C(=O)/C=C/c2cn(-c3ccccc3)nc2-c2ccc(C)cc2)c1	2µM*	17	-7%	6
Cc1ccc(C)c2[nH]c(=O)c(C(c3nnnn3Cc3ccco3)N3CCc4ccccc4C3)cc12 (stereo not given)	10µM*	2	-1%	-2
CCCCNc1nc(Oc2ccc(=O)n(C)n2)nc(N2CCOCC2)n1	12%	·	·	2
Cc1ccc(NC(=O)NCCN2CCN(c3ccccc3)CC2)cc1Cl	?	-71*	13%	-7
CN(C)S(=O)(=O)c1cccc(NC(=O)c2ccc(COc3ccccc3)cc2)c1	10µM*	37	9%	-5
CC1(C)Cc2cccc(C(=O)NC3CCN(Cc4ccccc4)CC3)c2O1	10µM*	-77*	5%	-10
Cc1ccccc1CS(=O)(=O)c1nnc([C@H](CC(C)C)NC(=O)OC(C)(C)C)o1	0%	-66*	-30%	-59
Cc1ccc(C)c(NC(=O)CSc2ncc3c(n2)-c2ccc(Cl)cc2N(C)S3(=O)=O)c1	2%	·	·	8
CC(C)(C)c1ccc(C(=O)N2CCC2(C)C(=O)Nc2cccc3ncccc23)cc1 (stereo not given)	-16%	-17	14%	84*
Fc1ccc(-n2cc(CNCCc3ccccn3)c(-c3ccccc3Cl)n2)cc1	?	-86*	15%	-39
Cc1ccccc1-c1nc(CN2CCC(C(=O)NCCCN3CCCC3)CC2)c(C)o1	?	-57*	14%	-3
COc1ccc(CN2CCN(C(=O)c3cccs3)CC2)cc1	3%	-58*	1%	-13
Cc1ccsc1CNC(=O)c1c(-c2ccccc2)noc1C	-13%	-8	10%	-10
CC(C)(C)OC(=O)N1CCC[C@H]1c1nnc(SCc2c(F)cccc2Cl)o1	8.9µM*	12	15%	1
O=C1N/C(=C/c2ccc(N3CCOCC3)o2)C(=O)N1c1cccc(Cl)c1	5%	-75*	5%	-12
COCCCNCCCOc1ccc(Cl)cc1C(C)(C)C	5.6µM*	?	-3%	-40
Cc1ccccc1NC(=O)CC1SC(=O)N(c2ccccc2)C1=O (stereo not given)	13%	-92*	10%	1
CCOc1ccccc1NC(=O)Cn1c(=O)n(Cc2cccs2)c(=O)c2cccnc21	3%	·	·	1
O=C(c1ccccc1Cl)N1CCN(Cc2ccc3c(c2)OCO3)CC1	?	-20	-2%	-26
CC(C)OCCCNC(=O)Nc1cccc2ccccc12	-27%	4	-5%	-3
O=C(CCc1ccccc1)NC(NC(=S)Nc1cccc(Cl)c1)C(Cl)(Cl)Cl (stereo not given)	?	-29	-7%	-28
CCOc1ccc(C(O)(CCC(C)C)C(CN2CCOCC2)c2ccccc2)cc1 (stereo not given)	3.2µM*	3	11%	-1
COc1ccc(C(=O)NC(Nc2ccccc2)C(Cl)(Cl)Cl)cc1 (stereo not given)	7.1µM*	13	-5%	0
Cc1cc(Cl)cc(Br)c1OCCCNCC(C)O (stereo not given)	4µM*	0	15%	-1
SMILES	GLP1R inv ag	DRD3 antagonist	GLP-1R agonist	D3 ag
COc1ccc([C@H]2CC(=O)C=C(c3cc(C)ccc3F)C2)cc1	-9%	-23	10%	-5
O=C(Cn1c(-c2cccs2)cc2ccccc21)N1CCN(c2ccc(F)cc2)CC1	-1%	·	·	7
CCOC(=O)C1CCCCN1Cc1cccc(Oc2ccccc2)c1 (stereo not given)	?	-5	-1%	-1
COC(=O)c1[nH]c2ccc(C)cc2c1NC(=O)CN1CCCC(C)(C)C1	2.2µM*	67	-7%	0
COc1ccc(C2C(C#N)=C(N)Oc3cc4c(cc32)OCO4)cc1 (stereo not given)	-8%	0	14%	-8
CCCCc1ccc(-n2nc3cc(C)c(NC(=O)Cc4ccccc4)cc3n2)cc1	10%	·	·	-16
COc1cc(-c2c(C(=O)c3ccccc3)[nH]c(N)c2C(N)=O)ccc1F	16%	21	7%	3
CCCCNc1c(-c2ccc(SC(C)CC)c(OC)c2)nc2ccc(C)cn12 (stereo not given)	?	66	-3%	55*
CC(C)(C)n1nnnc1C(c1cccnc1)N1CCN(C(=O)c2ccco2)CC1 (stereo not given)	6%	-21	-4%	-29

Assay outcomes from PubChem.
